Key:
Experiment in all cases: DAPPL (digital affinity profiling via proximity ligation, sequencing); 10 mM Tris-HCl pH 7.5, 50 mM NaCl, 1 mM DTT, 4% glycerol, room temperature, 30 min; GST-TFs on glutathione beads, 16-mer random dsDNA library, 0.1% formaldehyde crosslink after washing; high values mean tight binding
Details in all cases: protein: recombinant; tags: N-terminal GST; dsDNA, one strand shown
FLI1 = molecular target: T1, FLI1 (Homo sapiens, UniProt Q01543 1-452)
T1 sequence: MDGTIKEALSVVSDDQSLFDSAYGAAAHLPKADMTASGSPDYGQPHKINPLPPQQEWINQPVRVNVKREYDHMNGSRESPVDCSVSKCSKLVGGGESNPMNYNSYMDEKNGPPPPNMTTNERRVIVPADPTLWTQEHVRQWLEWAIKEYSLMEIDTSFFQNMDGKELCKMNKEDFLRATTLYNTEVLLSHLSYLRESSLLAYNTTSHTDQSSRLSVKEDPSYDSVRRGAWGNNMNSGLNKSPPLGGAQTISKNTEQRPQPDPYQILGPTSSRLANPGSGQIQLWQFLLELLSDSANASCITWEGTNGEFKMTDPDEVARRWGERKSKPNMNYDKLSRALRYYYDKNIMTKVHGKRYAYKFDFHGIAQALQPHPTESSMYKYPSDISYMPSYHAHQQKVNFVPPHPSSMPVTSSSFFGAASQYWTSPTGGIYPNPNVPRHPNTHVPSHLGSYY
Summary of the method: (§1)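 Pools were built from human transcription factors expressed in yeast as GST fusions, captured on glutathione beads and DNA-barcoded, along with a tag-only sample. Incubation with 200 nmole of a 16-mer random double-stranded DNA library lasted 30 min at room temperature in Tris/NaCl/DTT/glycerol buffer, and was followed by washing, 0.1% formaldehyde crosslinking, proximity ligation, PCR amplification and Illumina NextSeq500 sequencing. Binding signal is the quotient of each hexamer's read frequency for a factor and its frequency for the tag-only sample.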

ELK1 = molecular target: T2, ELK1 (Homo sapiens, UniProt P19419 1-428)
T2 sequence: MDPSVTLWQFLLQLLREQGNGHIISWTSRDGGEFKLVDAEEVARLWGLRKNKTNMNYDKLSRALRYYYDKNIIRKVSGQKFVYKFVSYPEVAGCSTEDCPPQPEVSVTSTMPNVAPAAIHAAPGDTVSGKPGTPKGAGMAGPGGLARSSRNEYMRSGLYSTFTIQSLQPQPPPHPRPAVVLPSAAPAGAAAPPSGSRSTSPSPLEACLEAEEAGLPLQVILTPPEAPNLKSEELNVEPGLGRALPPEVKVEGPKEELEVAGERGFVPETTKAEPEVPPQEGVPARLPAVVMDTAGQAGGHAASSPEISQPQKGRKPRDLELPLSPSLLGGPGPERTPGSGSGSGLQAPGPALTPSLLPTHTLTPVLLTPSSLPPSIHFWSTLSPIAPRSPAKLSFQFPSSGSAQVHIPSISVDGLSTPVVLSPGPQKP
Summary of the method: as §1

GABPA = molecular target: T3, GABPA (Homo sapiens, UniProt Q06546 1-454)
T3 sequence: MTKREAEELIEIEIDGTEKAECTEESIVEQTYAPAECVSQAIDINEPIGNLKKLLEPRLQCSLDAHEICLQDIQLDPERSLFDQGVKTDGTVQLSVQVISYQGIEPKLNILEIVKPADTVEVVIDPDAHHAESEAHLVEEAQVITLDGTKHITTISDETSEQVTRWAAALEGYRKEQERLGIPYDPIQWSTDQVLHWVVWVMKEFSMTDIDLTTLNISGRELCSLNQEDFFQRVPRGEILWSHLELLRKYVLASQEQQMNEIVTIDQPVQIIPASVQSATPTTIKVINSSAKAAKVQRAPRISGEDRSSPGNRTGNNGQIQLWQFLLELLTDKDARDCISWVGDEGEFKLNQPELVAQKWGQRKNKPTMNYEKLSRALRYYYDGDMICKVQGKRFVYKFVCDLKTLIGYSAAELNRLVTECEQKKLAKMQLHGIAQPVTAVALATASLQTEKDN
Summary of the method: as §1

ERG = molecular target: T4, ERG (Homo sapiens, UniProt P11308 1-479)
T4 sequence: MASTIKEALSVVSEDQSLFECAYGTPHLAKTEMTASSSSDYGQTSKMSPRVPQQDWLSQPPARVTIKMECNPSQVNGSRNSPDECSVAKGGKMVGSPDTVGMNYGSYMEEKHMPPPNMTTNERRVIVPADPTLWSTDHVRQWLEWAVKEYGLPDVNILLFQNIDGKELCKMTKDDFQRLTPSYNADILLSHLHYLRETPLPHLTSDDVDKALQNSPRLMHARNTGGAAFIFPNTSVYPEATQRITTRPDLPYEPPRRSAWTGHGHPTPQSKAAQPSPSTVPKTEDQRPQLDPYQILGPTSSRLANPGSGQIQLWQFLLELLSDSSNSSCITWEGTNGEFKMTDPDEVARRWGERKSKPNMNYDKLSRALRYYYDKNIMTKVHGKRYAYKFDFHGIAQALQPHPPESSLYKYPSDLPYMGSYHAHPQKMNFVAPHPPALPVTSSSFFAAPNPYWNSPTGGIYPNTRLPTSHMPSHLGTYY
Summary of the method: as §1

ELF1 = ELF1 (Homo sapiens, UniProt P32519 1-619)
Chain of ELF1 (P32519 whole entry): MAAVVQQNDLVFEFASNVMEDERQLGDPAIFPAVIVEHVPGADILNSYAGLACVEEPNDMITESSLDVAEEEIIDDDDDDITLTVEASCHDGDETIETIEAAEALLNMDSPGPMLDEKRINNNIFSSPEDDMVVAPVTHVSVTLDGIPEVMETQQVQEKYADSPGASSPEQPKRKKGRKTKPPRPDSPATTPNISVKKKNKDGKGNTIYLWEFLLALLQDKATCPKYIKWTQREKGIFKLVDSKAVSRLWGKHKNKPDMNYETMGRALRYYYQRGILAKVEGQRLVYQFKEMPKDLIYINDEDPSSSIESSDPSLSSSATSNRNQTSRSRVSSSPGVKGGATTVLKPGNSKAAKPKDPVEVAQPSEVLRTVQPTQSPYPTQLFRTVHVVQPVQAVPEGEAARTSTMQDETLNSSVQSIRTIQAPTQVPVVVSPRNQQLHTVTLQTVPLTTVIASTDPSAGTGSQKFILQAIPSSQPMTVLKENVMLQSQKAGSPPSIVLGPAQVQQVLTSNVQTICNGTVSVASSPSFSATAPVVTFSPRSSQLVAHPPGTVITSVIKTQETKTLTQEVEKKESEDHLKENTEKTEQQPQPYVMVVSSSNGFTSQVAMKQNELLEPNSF
Summary of the method: as §1

EHF = molecular target: T5, EHF (Homo sapiens, UniProt Q9NZC4 1-300)
T5 sequence: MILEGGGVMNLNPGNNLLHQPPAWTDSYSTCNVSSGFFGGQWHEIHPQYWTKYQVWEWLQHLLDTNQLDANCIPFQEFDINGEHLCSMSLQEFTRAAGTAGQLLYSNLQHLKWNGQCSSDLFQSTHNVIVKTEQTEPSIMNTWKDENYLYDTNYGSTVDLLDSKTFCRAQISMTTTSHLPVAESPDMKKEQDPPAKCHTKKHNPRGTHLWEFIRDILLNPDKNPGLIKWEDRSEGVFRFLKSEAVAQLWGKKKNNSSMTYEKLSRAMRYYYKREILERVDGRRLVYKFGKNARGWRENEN
Summary of the method: as §1

SPI1 = SPI1 (Homo sapiens, UniProt P17947 1-270)
Summary of the method: as §1

SPIB = SPIB (Homo sapiens, UniProt Q01892 1-262)
Chain of SPIB (Q01892 whole entry): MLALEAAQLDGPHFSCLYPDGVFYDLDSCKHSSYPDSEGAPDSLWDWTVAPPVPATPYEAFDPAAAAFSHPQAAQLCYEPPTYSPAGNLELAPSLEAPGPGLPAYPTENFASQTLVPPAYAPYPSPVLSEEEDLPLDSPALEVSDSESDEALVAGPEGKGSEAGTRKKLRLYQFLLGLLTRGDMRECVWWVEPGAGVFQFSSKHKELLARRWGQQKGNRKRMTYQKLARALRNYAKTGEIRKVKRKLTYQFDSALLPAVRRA
Summary of the method: as §1

ELK3 = molecular target: T6, ELK3 (Homo sapiens, UniProt P41970 1-407)
T6 sequence: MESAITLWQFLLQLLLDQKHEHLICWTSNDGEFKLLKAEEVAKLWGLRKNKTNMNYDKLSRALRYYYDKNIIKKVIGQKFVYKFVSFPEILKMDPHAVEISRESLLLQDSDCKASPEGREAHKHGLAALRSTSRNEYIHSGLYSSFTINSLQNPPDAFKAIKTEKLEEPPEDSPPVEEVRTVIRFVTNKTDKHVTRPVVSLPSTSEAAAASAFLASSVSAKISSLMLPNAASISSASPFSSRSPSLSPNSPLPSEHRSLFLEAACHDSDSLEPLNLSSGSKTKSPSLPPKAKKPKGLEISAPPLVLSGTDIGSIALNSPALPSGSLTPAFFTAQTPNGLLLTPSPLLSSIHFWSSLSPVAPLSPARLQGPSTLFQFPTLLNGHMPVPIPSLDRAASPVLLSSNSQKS
Summary of the method: as §1

FEV = molecular target: T7, FEV (Homo sapiens, UniProt Q99581 1-238)
T7 sequence: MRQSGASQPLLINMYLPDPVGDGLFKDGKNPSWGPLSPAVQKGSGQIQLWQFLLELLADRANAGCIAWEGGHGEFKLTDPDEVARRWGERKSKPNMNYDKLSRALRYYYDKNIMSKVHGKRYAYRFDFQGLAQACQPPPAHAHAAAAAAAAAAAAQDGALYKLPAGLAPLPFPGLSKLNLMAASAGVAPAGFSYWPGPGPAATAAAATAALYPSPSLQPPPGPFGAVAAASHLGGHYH
Summary of the method: as §1

ETV5 = ETV5 (Homo sapiens, UniProt P41161 1-510)
Chain of ETV5 (P41161 whole entry): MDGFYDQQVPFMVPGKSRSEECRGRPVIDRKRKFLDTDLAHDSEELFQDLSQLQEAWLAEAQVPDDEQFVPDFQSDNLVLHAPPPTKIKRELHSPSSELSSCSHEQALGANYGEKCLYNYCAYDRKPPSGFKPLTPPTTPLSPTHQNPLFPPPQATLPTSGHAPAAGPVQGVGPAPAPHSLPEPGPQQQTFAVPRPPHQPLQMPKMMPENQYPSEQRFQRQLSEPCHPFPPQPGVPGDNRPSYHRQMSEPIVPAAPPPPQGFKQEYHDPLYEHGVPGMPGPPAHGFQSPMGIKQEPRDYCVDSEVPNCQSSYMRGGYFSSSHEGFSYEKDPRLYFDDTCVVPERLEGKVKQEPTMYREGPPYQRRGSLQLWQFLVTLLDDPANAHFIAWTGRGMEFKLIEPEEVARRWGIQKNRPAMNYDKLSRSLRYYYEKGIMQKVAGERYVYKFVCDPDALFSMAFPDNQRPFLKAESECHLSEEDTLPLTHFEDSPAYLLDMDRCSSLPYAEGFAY
Summary of the method: as §1

SPIC = molecular target: T8, SPIC (Homo sapiens, UniProt Q8N5J4 1-248)
T8 sequence: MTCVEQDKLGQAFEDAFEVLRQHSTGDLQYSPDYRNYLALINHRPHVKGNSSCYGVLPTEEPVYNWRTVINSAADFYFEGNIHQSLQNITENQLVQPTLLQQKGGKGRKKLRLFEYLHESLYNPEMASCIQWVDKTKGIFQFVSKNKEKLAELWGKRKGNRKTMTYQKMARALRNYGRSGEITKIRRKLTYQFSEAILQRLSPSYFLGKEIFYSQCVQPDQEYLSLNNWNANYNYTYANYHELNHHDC
Summary of the method: as §1

ELF4 = ELF4 (Homo sapiens, UniProt Q99607 1-663)
Chain of ELF4 (Q99607 whole entry): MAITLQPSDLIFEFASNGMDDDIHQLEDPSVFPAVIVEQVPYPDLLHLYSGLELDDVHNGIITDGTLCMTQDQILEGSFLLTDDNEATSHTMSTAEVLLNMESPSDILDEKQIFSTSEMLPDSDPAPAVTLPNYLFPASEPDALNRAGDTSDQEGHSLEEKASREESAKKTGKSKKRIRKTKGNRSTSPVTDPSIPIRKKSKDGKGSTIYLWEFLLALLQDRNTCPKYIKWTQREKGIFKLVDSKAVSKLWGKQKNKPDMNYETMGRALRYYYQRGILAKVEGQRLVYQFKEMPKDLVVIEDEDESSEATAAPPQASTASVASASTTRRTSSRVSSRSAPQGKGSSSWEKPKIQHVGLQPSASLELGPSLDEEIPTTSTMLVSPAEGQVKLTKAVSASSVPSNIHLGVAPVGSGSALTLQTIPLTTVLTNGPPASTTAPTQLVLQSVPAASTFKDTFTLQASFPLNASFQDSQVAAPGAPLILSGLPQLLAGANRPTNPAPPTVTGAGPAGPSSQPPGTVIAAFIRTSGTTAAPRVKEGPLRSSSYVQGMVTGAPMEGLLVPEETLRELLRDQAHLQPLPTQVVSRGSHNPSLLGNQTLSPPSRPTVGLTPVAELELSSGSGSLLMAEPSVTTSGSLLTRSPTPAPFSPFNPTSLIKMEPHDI
Summary of the method: as §1

ELK4 = molecular target: T9, ELK4 (Homo sapiens, UniProt P28324-2 1-405)
T9 sequence: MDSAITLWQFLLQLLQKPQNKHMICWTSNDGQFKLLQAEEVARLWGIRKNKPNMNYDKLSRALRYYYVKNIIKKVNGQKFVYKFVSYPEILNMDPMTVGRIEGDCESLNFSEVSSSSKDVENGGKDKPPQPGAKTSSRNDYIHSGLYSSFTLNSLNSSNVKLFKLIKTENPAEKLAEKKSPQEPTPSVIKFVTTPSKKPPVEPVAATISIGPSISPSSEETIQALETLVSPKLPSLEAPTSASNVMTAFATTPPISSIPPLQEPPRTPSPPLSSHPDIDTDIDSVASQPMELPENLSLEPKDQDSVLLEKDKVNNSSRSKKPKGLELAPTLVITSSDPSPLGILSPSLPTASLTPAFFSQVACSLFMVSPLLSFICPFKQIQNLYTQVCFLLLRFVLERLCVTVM
Summary of the method: as §1

ETV2 = molecular target: T10, ETV2 (Homo sapiens, UniProt O00321 1-342)
T10 sequence: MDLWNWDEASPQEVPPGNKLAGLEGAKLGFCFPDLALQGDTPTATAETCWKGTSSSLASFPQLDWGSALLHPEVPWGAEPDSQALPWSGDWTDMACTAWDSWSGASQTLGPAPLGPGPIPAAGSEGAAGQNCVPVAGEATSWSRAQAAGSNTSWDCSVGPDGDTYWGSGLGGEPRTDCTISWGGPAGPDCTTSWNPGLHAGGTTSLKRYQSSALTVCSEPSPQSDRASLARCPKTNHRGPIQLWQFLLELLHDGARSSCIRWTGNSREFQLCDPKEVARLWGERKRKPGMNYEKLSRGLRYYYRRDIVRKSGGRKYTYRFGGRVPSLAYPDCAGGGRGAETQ
Summary of the method: as §1

ELF3 = molecular target: T11, ELF3 (Homo sapiens, UniProt P78545 1-371)
T11 sequence: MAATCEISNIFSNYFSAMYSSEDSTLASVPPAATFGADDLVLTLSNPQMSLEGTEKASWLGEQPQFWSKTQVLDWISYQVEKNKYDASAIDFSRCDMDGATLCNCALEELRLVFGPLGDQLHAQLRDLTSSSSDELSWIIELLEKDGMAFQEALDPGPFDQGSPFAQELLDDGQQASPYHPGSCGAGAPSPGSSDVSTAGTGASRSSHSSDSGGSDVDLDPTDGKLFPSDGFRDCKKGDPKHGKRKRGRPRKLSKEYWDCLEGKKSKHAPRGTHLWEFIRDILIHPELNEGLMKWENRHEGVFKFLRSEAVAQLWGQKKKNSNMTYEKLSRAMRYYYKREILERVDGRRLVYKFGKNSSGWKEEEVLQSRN
Summary of the method: as §1

ETV1 = ETV1 (Homo sapiens, UniProt P50549 1-477)
Chain of ETV1 (P50549 whole entry): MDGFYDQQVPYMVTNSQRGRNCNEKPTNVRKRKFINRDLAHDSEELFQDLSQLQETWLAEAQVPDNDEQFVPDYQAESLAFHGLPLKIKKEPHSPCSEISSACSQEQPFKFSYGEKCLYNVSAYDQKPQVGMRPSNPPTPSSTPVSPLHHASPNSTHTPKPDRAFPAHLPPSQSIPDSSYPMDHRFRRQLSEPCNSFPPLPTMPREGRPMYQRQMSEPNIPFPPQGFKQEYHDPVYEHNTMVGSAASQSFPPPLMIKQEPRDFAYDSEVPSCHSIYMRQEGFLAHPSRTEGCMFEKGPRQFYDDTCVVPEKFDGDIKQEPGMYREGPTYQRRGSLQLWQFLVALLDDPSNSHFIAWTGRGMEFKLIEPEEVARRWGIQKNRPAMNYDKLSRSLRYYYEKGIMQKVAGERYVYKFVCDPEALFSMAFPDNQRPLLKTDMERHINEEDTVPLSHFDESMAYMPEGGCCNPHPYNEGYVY
Summary of the method: as §1

Sequence	binding signal (FLI1)	binding signal (ELK1)	binding signal (GABPA)	binding signal (ERG)	binding signal (ELF1)	binding signal (EHF)	binding signal (SPI1)	binding signal (SPIB)	binding signal (ELK3)	binding signal (FEV)	binding signal (ETV5)	binding signal (SPIC)	binding signal (ELF4)	binding signal (ELK4)	binding signal (ETV2)	binding signal (ELF3)	binding signal (ETV1)
GTTCAT	1.19 fold enrichment (6-mer frequency, TF over GST control)	1.25 fold enrichment (6-mer frequency, TF over GST control)	1.19 fold enrichment (6-mer frequency, TF over GST control)	1.1 fold enrichment (6-mer frequency, TF over GST control)	1.13 fold enrichment (6-mer frequency, TF over GST control)	1.17 fold enrichment (6-mer frequency, TF over GST control)	1.18 fold enrichment (6-mer frequency, TF over GST control)	1.14 fold enrichment (6-mer frequency, TF over GST control)	1.15 fold enrichment (6-mer frequency, TF over GST control)	1.1 fold enrichment (6-mer frequency, TF over GST control)	1.16 fold enrichment (6-mer frequency, TF over GST control)	1.15 fold enrichment (6-mer frequency, TF over GST control)	1.18 fold enrichment (6-mer frequency, TF over GST control)	1.2 fold enrichment (6-mer frequency, TF over GST control)	1.01 fold enrichment (6-mer frequency, TF over GST control)	1.04 fold enrichment (6-mer frequency, TF over GST control)	1.12 fold enrichment (6-mer frequency, TF over GST control)
CCACCC	1.17 fold enrichment (6-mer frequency, TF over GST control)	1.28 fold enrichment (6-mer frequency, TF over GST control)	1.28 fold enrichment (6-mer frequency, TF over GST control)	1.21 fold enrichment (6-mer frequency, TF over GST control)	1.23 fold enrichment (6-mer frequency, TF over GST control)	1.31 fold enrichment (6-mer frequency, TF over GST control)	1.22 fold enrichment (6-mer frequency, TF over GST control)	1.31 fold enrichment (6-mer frequency, TF over GST control)	1.23 fold enrichment (6-mer frequency, TF over GST control)	1.17 fold enrichment (6-mer frequency, TF over GST control)	1.25 fold enrichment (6-mer frequency, TF over GST control)	1.21 fold enrichment (6-mer frequency, TF over GST control)	1.32 fold enrichment (6-mer frequency, TF over GST control)	1.38 fold enrichment (6-mer frequency, TF over GST control)	1.3 fold enrichment (6-mer frequency, TF over GST control)	1.37 fold enrichment (6-mer frequency, TF over GST control)	1.16 fold enrichment (6-mer frequency, TF over GST control)
